This is part of a sample that, as a whole, favours compounds with a hit. Of some 83,000 tested, about 20% had one in any assay.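 Single-dose data. Exposure time 48 hours. Values below 10 considered active.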 A number with no mark means an inactive call. Activity calls are given as the source filed them.
test system: NCI-H522 lung; test: NCI-60 one-dose screen, 48 h (100 = growth as untreated, 0 = no growth, -100 = all killed); details: 10 µM unless noted
Protocol: Growth inhibition of the NCI-H522 human Non-Small Cell Lung tumor cell line is measured as a screen for anti-cancer activity. Cells are grown in 96 well plates and exposed to the test compound for 48 hours. Compounds are tested at a single concentration, which is 10^-5 M for most compounds. The reported endpoint is percent growth (GI% or GIPRCNT), where numbers from 0 - 100% represent growth inhibition, and numbers from -100% - 0 represent cell death. For example, a value of 40 represents 60% growth inhibition. A value of 0 means no net growth occurred over the course of the experiment. A value of -40 indicates 40% of cells at the beginning of the experiment died by the end of the experiment. A value of -100 means all cells are dead at the end of the experiment.
NCI-60 Human Tumor Cell Lines Screen was performed using the standard one-dose NCI protocol, which is described in more detail at https://dtp.cancer.gov/discovery_development/nci-60/default.htm.
Compounds with GIPRCNT values below 10 were considered active. Activity score was based on GIPRCNT using the following formula: […]
Score is 0 for GIPRCNT values of 100 or above, 50 for GIPRCNT values of 0, and 100 for GIPRCNT values of -100.

| SMILES | growth |
| --- | --- |
| Nc1ccccc1NC(=O)c1ccc(NC(=O)C/C=C/c2cccnc2)cc1 | 7.23% (active) |
| NC(N)=Nc1ccc(Oc2cccc(NC(N)=Nc3ccc(Br)cc3)c2)cn1 | 46.9% |
| CCn1c(SCC(=O)Nc2cccc(C(=O)/C=C/c3cc(OC)c(OC)c(OC)c3)c2)nc2ccccc2c1=O | 38% |
| NC(N)=Nc1ccc(Oc2cccc(NC(N)=Nc3ccc(I)cc3F)c2)cc1 | 66.8% |
| Cn1ccnc1C(=O)/C=C/c1ccc(NC(=O)c2ccc(F)cc2)cc1 | 17.4% |
| Cc1cccc2c3c(sc12)C(c1ccc(F)cc1)C(C#N)=C(/N=C/c1ccc(Cl)cc1)O3 (stereo not given) | -53% (active) |
| CCOC(=O)c1c(Nc2ccccc2)nn2c(-c3cccs3)ccnc12 | 82.1% |
| C=C(C=O)[C@@H]1CC[C@]2(CO)CC[C@]3(C)[C@H](CC[C@@H]4[C@@]5(C)CCCNC(C)(C)[C@@H]5CC[C@]43C)[C@@H]12 | 77.6% |
| COc1ccc(-c2nc3ccc(-c4nnc(SCC(=O)Nc5ccc(C(=O)/C=C/c6ccc(Cl)cc6)cc5)o4)cc3[nH]2)cc1 | 95.3% |
| CCOc1ccc(C(=O)Nc2ncc(Cc3ccc(F)cc3)s2)cc1 | 10.8% |
| c1ccc(C(c2nc3ncncc3[nH]2)N2CSc3nc4ncncc4n3C2)cc1 (stereo not given) | 39.8% |
| NC(N)=Nc1ccc(Nc2cccc(Nc3ccc(Cl)c(C(F)(F)F)c3)c2)cn1 | 8.21% (active) |
| CCO/C=N/C1=C(C#N)C(c2ccc(OC)cc2)c2sc3c(C)cccc3c2O1 (stereo not given) | -3.87% (active) |
| Oc1cccc2ccc(-c3nnc(SCc4ccc(O)c5ncccc45)o3)nc12 | 11.2% |
| CC1(C)NCCC[C@]2(C)[C@H]3C/C(=N\O)C4[C@@H]5C[C@@](C)(CO)CC[C@]5(C)CC[C@@]4(C)[C@]3(C)CC[C@@H]12 (stereo not given in full) | 97.4% |
| NS(=O)(=O)c1ccc(Nc2nc(N/N=C/c3ccccn3)nc(Nc3ccccc3)n2)cc1 | -32.6% (active) |
| Cn1cc(-c2nc(N)nnc2-c2c[nH]c3ccc(Br)cc23)c2cc(Br)ccc21 | 11.6% |
| O=C(NNc1nc2cc(F)c(F)cc2n2c(CN3CC4CNCC4C3)ccc12)c1cnccn1 (stereo not given) | 11.2% |
| COc1ccc(/C=N/NC2=NC3C(S2)N(C)C(=O)N3C)cc1 (stereo not given) | -9.16% (active) |
| NC(N)=Nc1ccc(Oc2cccc(NC(N)=Nc3ccc(Cl)c(C(F)(F)F)c3)c2)cn1 | 9.96% (active) |

| SMILES | growth |
| --- | --- |
| N/C(=N\C(N)=N\c1nc2ccccc2s1)c1cccc(F)c1 | 94.5% [5 µM] |
| Cn1cc(-c2nnc(N)nc2-c2c[nH]c3ccc(F)cc23)c2cc(F)ccc21 | 57.5% |
| Cn1ccnc1C(=O)/C=C/c1ccc(CNC(=O)c2c(F)c(F)c(F)c(F)c2F)cc1 | 32.1% |
| NC(N)=Nc1ccc(Oc2cccc(Nc3ccc(Br)c(C(F)(F)F)c3)c2)cn1 | -64.8% (active) |
| COc1cc(/C=C2\C(=O)Nc3ccccc32)ccc1OCc1ccc(F)cc1 | 91.9% |
| O=C(NCc1ncc[nH]1)c1ccc(-c2nc3ccc4[nH]ncc4c3c3c2CCCC3)cc1 | -65% (active) |
| COc1ccc(C(=O)Nc2ncc(Cc3ccccc3Cl)s2)cc1 | -37.3% (active) |
| O=C(CN1CCN(c2cc(=O)n(-c3ccccc3)c3ccccc23)CC1)Nc1nc(-c2ccc(Cl)cc2)cs1 | 56.3% |
| ClC(Cl)c1nc(-c2ccco2)n2nc(-c3ccccc3)cc2n1 | 91.3% |
| O=C(Nc1nc2ccc([N+](=O)[O-])cc2s1)Nc1ccccc1Cl | 0.0093% (active) |
| C=CCn1c(-c2nc3ccc(C(=C(C#N)C#N)c4ccccc4)cc3[nH]2)cc2cc(Br)ccc21 | 60.2% |
| COc1ccc(COc2ccc(/C=C3\C(=O)Nc4ccccc43)cc2OC)cc1 | 93.4% |
| CNC(=O)c1c(NC(=O)c2ccccc2C(F)(F)F)sc2c1CCC(=O)C2 | 3.39% (active) |
| C#Cc1nc(C(=O)NCCC(=O)Nc2ccc(NC(=O)c3ccc(/C=C/C(=O)c4nccn4C)cc3)cc2)cs1 | 14.9% |
| CC(=O)c1ccc(Nc2nc(SCC(C)C)nc(-c3ccccc3)c2C#N)cc1 | 87.3% |
| COc1cc2nc(Cl)nc(Nc3cccc(C4=Nc5c(N)nc(N)nc5NC(c5ccccc5)C4)c3)c2cc1OC (stereo not given) | 76.5% |
| CCc1ccc(SC2c3ccc(N(CC)CC)cc3Oc3nc(N)c(C#N)c(N)c32)cc1 (stereo not given) | -38.4% (active) |
| O=C(CSc1nnc(-c2ccc(Cl)cc2)n1-c1ccccc1)Nc1cccc(Cl)c1 | 69.8% |
| NS(=O)(=O)c1ccc(Nc2nc(Nc3ccccc3)nc3nnc(SCC(=O)NC4CCCCC4)n23)cc1 | 92.1% |
| NC(N)=Nc1ccc(Oc2ccc(Nc3ccc(Cl)c(C(F)(F)F)c3)cc2)cc1 | 18.2% |

Reference: PubChem BioAssay (NCI)
